MCF10A rereplic = DNA re-replication induction in MCF 10a cells; MCF 10A DNA re-replication, Hoechst nuclear intensity, 48 h; Potency, µM (series often up to 46.1 µM), for the others: top-dose activity, positive = re-replication, hits mostly activators; 350,000 compounds, 2.9% hits; further: % of control where 0% means no effect; nearly all actives have a fitted effect of over 50% in size
SW480 rerep = inducers of DNA re-replication in SW480 colon cancer cells | Potency, µM (top dose mostly 46.1 µM), without a hit: top-dose re-replication activation, hits mostly activators | 340,000 compounds, 1.8% hits | SW480 DNA re-replication, Hoechst DNA content imaging, 48 h; further: % of control where 0% means no effect; nearly all actives have a fitted effect of over 55% in size
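250 cells/well; 23 nL cpd via pin tool; 48 hr, 37 C, 5% CO2; Hoechst 40 min; imager read of total nuclear intensity, ex 405/em 500-530 nm.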
PINK1 modulator = changes PINK1 expression; PINK1 immunofluorescence, high-content cytometry, 24 h; Potency, µM (top dose mostly 76.6 µM), for inactives: top-dose activation (PINK1 increase), usual class: activators; 410,000 compounds, 0.2% hits; active means well fitted activation curve with a large enough effect; inconclusive means small, poorly fitted or top-dose-only effect; cell line not stated here; further: % of control where 0% means no effect; nearly all actives have a fitted effect of over 65% in size
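A stable cell line was treated with compounds at 5 concentrations for 24 hours, with CCCP as control. PINK1 levels and mitochondrial localization were measured by immunofluorescence with mitochondrial, cell and nuclear markers after fixation, read by laser-scanning cytometry.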
KB-3-1 tox = KB-3-1 parental cell cytotoxicity; 400,000 compounds, 1.4% hits; KB-3-1 viability, CellTiter-Glo ATP luminescence, 72 h; AID 1347075; Potency, µM (highest dose often 46.1 µM), actives largely listed as cytotoxic; further: on the % scale 0 is the no-effect control and ±100 the full control effect; nearly all actives have a fitted effect of over 60% in size
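KB-3-1 parental drug-naive adenocarcinoma cells in DMEM/10% FBS, incubated 72 h at 37 C with pin-transferred compounds across a concentration series. Viability by CellTiter-Glo luminescence; concentration-response curves fitted after normalization.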
12-LOX inh = ALOX12 (human) lipoxygenase inhibition | P18054 | purified 12hLO, xylenol orange hydroperoxide absorbance | Potency, µM (highest dose often 108 µM), without a hit: at the top dose activity change, negative = inhibition, usual class: inhibitors | 580,000 compounds, 1.1% hits | AID 1671190; further: on the % scale 0 is the no-effect control and ±100 the full control effect
Target sequence (P18054 whole entry, looked up): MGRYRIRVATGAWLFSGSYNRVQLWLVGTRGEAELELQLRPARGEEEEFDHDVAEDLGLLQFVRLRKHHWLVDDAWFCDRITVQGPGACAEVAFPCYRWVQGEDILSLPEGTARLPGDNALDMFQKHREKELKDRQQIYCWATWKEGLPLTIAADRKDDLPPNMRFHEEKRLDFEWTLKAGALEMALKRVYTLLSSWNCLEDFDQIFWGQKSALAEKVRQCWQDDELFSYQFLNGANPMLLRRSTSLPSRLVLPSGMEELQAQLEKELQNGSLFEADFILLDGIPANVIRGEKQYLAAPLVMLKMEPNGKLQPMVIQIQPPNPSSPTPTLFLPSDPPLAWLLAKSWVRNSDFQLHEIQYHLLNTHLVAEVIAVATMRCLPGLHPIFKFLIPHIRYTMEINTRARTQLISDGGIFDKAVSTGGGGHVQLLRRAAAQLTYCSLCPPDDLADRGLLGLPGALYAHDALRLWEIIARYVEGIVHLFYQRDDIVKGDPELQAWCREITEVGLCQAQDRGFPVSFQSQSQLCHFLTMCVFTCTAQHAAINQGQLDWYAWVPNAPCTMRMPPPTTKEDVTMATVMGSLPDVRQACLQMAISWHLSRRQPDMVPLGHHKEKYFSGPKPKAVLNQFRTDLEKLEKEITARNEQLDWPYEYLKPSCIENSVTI
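Purified human 12hLO (150 nM final) in 25 mM Hepes, 0.01% Triton X-100, pH 7.0 was preincubated 15 min at room temperature with compound. Then 40 uM arachidonic acid was added, 30 min. Hydroperoxide was read by Fe-XO absorbance ratio 573/405 nm.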
KB-V1 MDR tox = KB-V1 MDR subline cytotoxicity | KB-V1 MDR cells viability, CellTiter-Glo, 72 h | Potency, µM (top dose mostly 46.1 µM), actives largely listed as cytotoxic | 400,000 compounds, 3.4% hits | AID 1347076; further: on the % scale 0 is the no-effect control and ±100 the full control effect; nearly all actives have a fitted effect of over 60% in size
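Following 72 h at 37 degrees C with compound, KB-V1 cell viability was read by CellTiter-Glo luminescence, medium being phenol-red-free DMEM plus 10% FBS; concentration-response parameters came from normalized, curve-fitted qHTS data.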
Active calls of the source: *; i = inactive; u = inconclusive; x = no result given; ! = not confirmed by another sample; [ ] = another dose, or the depositor's remark. The list is not random: actives were taken first. Their share in the collection is about 5.8%. Unless noted, the call rests on the fitted dose curve; in most records, active means well fitted curve in the direction sought with a large enough effect; inconclusive means small, poorly fitted or top-dose-only effect, or another doubt; inactive means no such curve, though single readings can be large; an effect the other way counts as inactive or inconclusive. Potency means the concentration at half of the fitted maximal effect.

SMILES | MCF10A rereplic | SW480 rerep | PINK1 modulator | KB-3-1 tox | 12-LOX inh | KB-V1 MDR tox
O=C(c1ccc(Oc2ccc([N+](=O)[O-])cc2)cc1)N1CCCCCC1 | -2% | 5% | -1% | u | 9% | i
O=C(O)CCCCNCc1ccccc1 | -5% | -1% | 10%[38.3 µM] | i | 6% | i
CCOC(=O)c1ccc(N2CN(CCc3ccccc3)CNC2=S)cc1 | 7% | 0% | -1% | i | 45µM* | i
COc1ccc(C/C(C)=N/NC(=S)Nc2ccccc2)cc1 | -3% | -8% | 4% | i | u | i
Cc1cc(C)c(OCC(=O)Nc2cccc(NC(=O)c3ccco3)c2)c(Br)c1 | 1% | 1% | 2%[38.3 µM] | i | -1% | 21µM*
CCc1nc(N2CCCCC2)c2oc3ccccc3c2n1 | 6% | u | 6%[38.3 µM] | i | -13% | u
CC(C)c1nc2cc(NC(=O)c3ccc[nH]c3=O)ccc2o1 | x | x | x | x | -2% | x
Cc1ccc(Cl)cc1NC(=O)C1CCCCC1 | x | x | x | x | 48% | x
Cc1onc(-c2ccccc2Cl)c1C(=O)N1CCC(Cc2ccccc2)CC1 | u | -13% | 24% | u | -1% | i
O=C(Nc1ccc2nc(N3CCN(C4CCCCC4)CC3)cc(C(=O)O)c2c1)c1ccc(Cl)cc1 | x | x | x | x | 13µM* | x
O=C1N/C(=C\c2ccc(O)cc2)C(=O)c2ccccc21 | 3.2µM* | 13µM* | 3%[38.3 µM] | u | x | i
Cc1ccc(-n2c(N)c(S(=O)(=O)c3ccccc3)c3nc4ccccc4nc32)cc1 | -13% | -20% | 6% | i | -19% | i
Oc1ccc(Nc2nc(-c3ccccc3)nc3ccccc23)cc1 | 2% | -3% | 0% | i | x | i
N#C/C(=C(/O)c1ccc([N+](=O)[O-])o1)c1nc2ccccc2[nH]1 | 3.3µM* | u | 2% | u | -11% | u
Cc1ccc(Cl)cc1-n1ncc2c(NC3CCCC3)ncnc21 | x | x | x | x | -55% | x
COc1cc(CNc2cccc3[nH]c(C(F)(F)F)nc23)cc(OC)c1 | u | -26% | 32µM* | u | -5% | i
CCCCNCc1ccc(OCc2ccc(Cl)nc2)c(OC)c1 | u | -1% | 1% | i | 72% | i
COc1ccc(/C=N/n2cnc3scc(-c4cccs4)c3c2=O)cc1OC | 3% | 0% | 0% | i | 8% | i
CCC1C/C(=C\c2cccnc2)C(=O)/C(=C/c2cccnc2)C1 (configuration not stated) | u | x | -2% | 3.7µM* | -13% | u
COc1cc(CCC(=O)Nc2ccc(C)c(S(=O)(=O)N3CCCCCC3)c2)cc(OC)c1OC | 13% | -2% | 4% | 6.5µM* | -2% | 3.7µM*
CC(C)COc1ccc(C(=O)N2CCCCC2CCN2CCCCCC2)cc1 (configuration not stated) | x | x | x | x | 7.1µM* | x
Cc1cc(C)c2c(=O)cc(C(=O)N(Cc3ccccc3)Cc3ccco3)oc2c1 | x | x | x | x | -11% | x
CC(C)Nc1ccc(Nc2ccnc3cc4ccccc4cc23)cc1 | u | -51% | -4% | 16µM* | u | u
CC(=O)c1ccc(N2CCN(C(=O)c3ccc(Cn4c(=O)[nH]c5ccccc5c4=O)cc3)CC2)cc1 | x | x | 8% | i | -15% | i
Cc1cccc(C(=O)Nc2sc(C)c(-c3ccccc3)c2C#N)c1 | 9.2µM* | -4% | 2% | i | u | u
SMILES | MCF10A rereplic | SW480 rerep | PINK1 modulator | KB-3-1 tox | 12-LOX inh | KB-V1 MDR tox
CCC1Oc2ccc(NS(=O)(=O)c3ccccc3)cc2CN(Cc2ccc(F)cc2)C1=O (configuration not stated) | x | x | x | x | 14µM* | x
O=C(O)CCCCCN1C(=O)C(O)=C(C(=O)/C=C/c2ccccc2)C1c1ccccc1[N+](=O)[O-] (configuration not stated) | -3% | -11% | 0% | i | u | i
CN(C)/C=C1/OC(=O)C(C#N)=C1c1ccc(Cl)cc1 | 18µM* | u | 0% | i | u | i
CC(C)(C)OC(=O)N[C@@H](Cc1ccccc1)c1nnc(SCC(=O)O)o1 | 18% | -3% | 0% | i | -18% | i
Cc1ccc(NS(=O)(=O)c2cc([N+](=O)[O-])ccc2N/N=C/c2ccccc2)c(C)c1 | x | x | x | x | 0% | x
COc1ccc(CN(C2CCCCC2C)S(=O)(=O)c2ccc(S(=O)(=O)N(C)C)cc2)cc1OC (configuration not stated) | u | 29% | -1% | i | -21% | 6.5µM*
CCCN1CCCCC12Cc1ccccc1CN(C(=O)C1CCCC1)C2 (configuration not stated) | x | x | x | x | 41% | x
Cc1cccc(CC(=O)NC(Cc2ccccc2)C(=O)NCc2cc(=O)n(C)c(=O)n2C)c1 (configuration not stated) | x | x | x | x | 24% | x
O=C(/C=C/c1ccccc1)c1ccc(NC2=NCCCS2)cc1 | 18µM* | u | -1% | u | -39% | 21µM*
O=C(Cc1n[nH]c(=O)c2ccccc12)NCCN1CCCCCC1=O | x | x | x | x | 12% | x
COc1ccccc1NC(=O)c1ccc(-c2ccc(Br)cc2)o1 | u | u | 12% | 5.8µM* | -12% | 3.3µM*
COc1cc(OC)cc(-c2nc3n(n2)C(c2ccncc2)C2=C(CC(C)(C)CC2=O)N3)c1 (configuration not stated) | x | x | x | x | 30% | x
CN(C)c1cccc(-c2cnc(Nc3ccncc3)c3c2CCO3)c1 | x | x | x | x | 51%[176 µM] | x
COc1ccc(-c2nnc(SCC(=O)N(Cc3ccccc3)C(C)(C)C)o2)cc1OC | u | -16% | 4% | u | -13% | 9.2µM*
CCCN1CCC2(CC1)C(C#N)=C(N)Oc1c2sc2nc(C)cc(C)c12 | 3% | -4% | 2% | i | u | i
O=[N+]([O-])c1cccc(NC2=NCCC2)c1 | -1% | 0% | -2% | 13µM* | -6% | i
Cc1cccc2sc(NC(=O)c3cccc(S(=O)(=O)N4CCc5ccccc54)c3)nc12 | u | -6% | 6% | i | -5% | i
CC(C)(C)OC(=O)N1CCCC1C(=O)NCc1ccccc1Cl (configuration not stated) | x | x | x | x | 10% | x
CCC(C)NC(=O)c1ccccc1NC(=O)C1CCN(S(=O)(=O)Cc2ccc(C)cc2)CC1 (configuration not stated) | x | x | x | x | 6% | x
Cc1ccc(-c2noc(CCC(=O)Nc3ccccc3C)n2)cc1 | 36% | -1% | 0%[38.3 µM] | i | -46% | 16µM*
COc1ccc(NC(=O)CN2C(=O)CC(c3ccco3)Sc3ccccc32)cc1OC (configuration not stated) | x | x | 2% | i | -16% | 18µM*
CCCc1nn(C)c(C(=O)Nc2cccc(CC)c2)c1Cl | u | -12% | 8% | i | -17% | 18µM*

Bioassay records deposited in PubChem by National Center for Advancing Translational Sciences (NCATS).
